10 compounds from PubChem BioAssay (NCI) can be followed below.

Assay [1] is described as follows: NCI Yeast Anticancer Drug Screen. Data for the rad50 strain (AID 155).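 Note: 0% = growth of vehicle-only cultures of the same strain.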 The following applies: S. cerevisiae rad50 strain growth inhibition, active compounds read high. The gist of the method:
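Inhibition values express reduced yeast growth in compound-treated cultures relative to vehicle-treated controls.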

The nature of assay [2]: NCI Yeast Anticancer Drug Screen. Data for the mec2-1 strain (AID 157). Conditions: S. cerevisiae mec2-1 strain, active compounds read high. The gist of the method:
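Growth inhibition is read against vehicle-treated controls after compound exposure of the mec2-1 yeast strain, which is defective in DNA damage repair or cell cycle control.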

The nature of assay [3]: NCI Yeast Anticancer Drug Screen. Data for the sgs1 mgt1 strain (AID 161).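 Note: 0% = growth of cultures given vehicle only.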 Conditions: S. cerevisiae sgs1 mgt1 strain, active compounds read high. The procedure, abridged: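 Growth of a repair-deficient yeast mutant was monitored after compound treatment and expressed as inhibition relative to vehicle-treated cultures.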
Assay [4] can be described thus: NCI Yeast Anticancer Drug Screen. Data for the cln2 rad14 strain (AID 165).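 Note: 0% = growth equal to vehicle treated cultures.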 The following applies: S. cerevisiae cln2 rad14 strain, active compounds read high. The gist of the method: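 Growth inhibition, relative to vehicle-treated controls, is the read-out. The test organism is a yeast strain with defined genetic alterations, cln2 rad14.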
The nature of assay [5]: NCI Yeast Anticancer Drug Screen. Data for the bub3 strain (AID 167). Conditions: S. cerevisiae bub3 mutant strain, active compounds read high. The gist of the method:
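Steps: expose the mutant yeast strain to compound; grow alongside vehicle-treated cultures; measure growth; express inhibition against the vehicle cultures.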

A short description of assay [6]: NCI Yeast Anticancer Drug Screen. Data for the mlh1 rad18 strain (AID 175). The following applies: S. cerevisiae mlh1 rad18 strain growth inhibition, active compounds read high. The gist of the method: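 Cells of a genetically altered yeast strain, deficient in DNA damage repair, were treated with compound. Their growth was then compared with that of vehicle-treated cultures to give inhibition.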

Where [7] appears, read: at 5.0 µM (retest, dose inferred, filed as 0.5).
The mark [8] stands for this setting: at 50.0 µM (retest, dose inferred, filed as 5.0).

The panel holds about 79,000 compounds, 15% with a hit somewhere; the sample as a whole holds those more often. Values without a mark were called inactive. Calls of active or inactive are those of the source. Cut-off read from the data, not from the text of the source: active = growth inhibition above about 70%; inactive = the rest.

`O=C(Nc1ccc(Cl)c(Cl)c1Cl)Oc1c(Cl)c(Cl)c(Cl)c(Cl)c1Cl`: the growth inhibition is 25% in assay [1] (setting [7]); 97% (active) in assay [1] (setting [8]); 99.5% (active) in assay [1] (at 50.0 µM); 36% in assay [2] (setting [7]); 100% (active) in assay [2] (setting [8]); 99.6% (active) in assay [2] (at 50.0 µM). Further, the growth inhibition in assay [3] (setting [7]) is 43%; in assay [3] (setting [8]), 99% (active); in assay [3] (at 50.0 µM) it was 99.6% (active); in assay [4] (setting [7]), 13%; in assay [4] (setting [8]), 99% (active); in assay [4] (at 50.0 µM) it was 99.2% (active). For the same compound, the growth inhibition in assay [5] (setting [7]) was 10%; in assay [5] (setting [8]), 99% (active); in assay [5] (at 50.0 µM), 98.5% (active); in assay [6] (setting [7]), 20%; in assay [6] (setting [8]), 99% (active); in assay [6] (at 50.0 µM) it was 99.5% (active).
With `CC1=NC(=Cc2cccc(Cl)c2)C(=O)N1n1c(-c2ccccc2)nc2ccccc2c1=O`, the growth inhibition in assay [1] (setting [7]) is 18%; in assay [1] (setting [8]), 73% (active); in assay [1] (at 50.0 µM), 68.5%; in assay [2] (setting [7]), 21%; in assay [2] (setting [8]) it was 77% (active); in assay [2] (at 50.0 µM) it was 69.9%. In addition, the growth inhibition was 11% in assay [3] (setting [7]); 71% (active) in assay [3] (setting [8]); 79.4% (active) in assay [3] (at 50.0 µM); 16% in assay [4] (setting [7]); 84% (active) in assay [4] (setting [8]); 78% (active) in assay [4] (at 50.0 µM). Further, the growth inhibition was -9% in assay [5] (setting [7]); 86% (active) in assay [5] (setting [8]); 74.7% (active) in assay [5] (at 50.0 µM); 11% in assay [6] (setting [7]); 81% (active) in assay [6] (setting [8]); 81.7% (active) in assay [6] (at 50.0 µM).
As for `C/C=C(\CCC1NCCc2c1[nH]c1ccccc21)[Si](C)(C)C` (stereo not given), the growth inhibition in assay [1] (setting [7]) was -20%; in assay [1] (setting [8]), 99% (active); in assay [1] (at 50.0 µM), 96.3% (active); in assay [2] (setting [7]), -4%; in assay [2] (setting [8]), 99% (active); in assay [2] (at 50.0 µM), 86.5% (active). Also, the growth inhibition in assay [3] (setting [7]) was 19%; in assay [3] (setting [8]), 99% (active); in assay [3] (at 50.0 µM), 93.1% (active); in assay [4] (setting [7]), 4%; in assay [4] (setting [8]) it was 99% (active); in assay [4] (at 50.0 µM), 75.3% (active). For the same compound, the growth inhibition in assay [5] (setting [7]) is 11%; in assay [5] (setting [8]), 98% (active); in assay [5] (at 50.0 µM) it was 77.8% (active); in assay [6] (setting [7]) it was -21%; in assay [6] (setting [8]), 100% (active); in assay [6] (at 50.0 µM) it was 95.8% (active).
`C#Cc1cccc(N2C(=O)CCC2=O)c1`: the growth inhibition in assay [1] (setting [7]) was 36%; in assay [1] (setting [8]) it was 44%; in assay [1] (at 50.0 µM), 91.7% (active); in assay [2] (setting [7]) it was 48%; in assay [2] (setting [8]), 43%; in assay [2] (at 50.0 µM), 93.6% (active). For the same compound, the growth inhibition in assay [3] (setting [7]) was 99% (active); in assay [3] (setting [8]), 99% (active); in assay [3] (at 50.0 µM) it was 94.1% (active); in assay [4] (setting [7]), 97% (active); in assay [4] (setting [8]), 99% (active); in assay [4] (at 50.0 µM), 91.2% (active). Besides, the growth inhibition in assay [5] (setting [7]) is 100% (active); in assay [5] (setting [8]), 97% (active); in assay [5] (at 50.0 µM), 92.3% (active); in assay [6] (setting [7]), 42%; in assay [6] (setting [8]), 40%; in assay [6] (at 50.0 µM), 91.8% (active).
`O=C1CSC(=S)N1Cc1ccccc1Cl`: the growth inhibition was 15% in assay [1] (setting [7]); 93% (active) in assay [1] (setting [8]); 98.9% (active) in assay [1] (at 50.0 µM); 6% in assay [2] (setting [7]); 97% (active) in assay [2] (setting [8]); 96.2% (active) in assay [2] (at 50.0 µM). Further, the growth inhibition in assay [3] (setting [7]) was 11%; in assay [3] (setting [8]), 98% (active); in assay [3] (at 50.0 µM), 97.9% (active); in assay [4] (setting [7]) it was 2%; in assay [4] (setting [8]), 81% (active); in assay [4] (at 50.0 µM), 97.3% (active). For the same compound, the growth inhibition in assay [5] (setting [7]) is -1%; in assay [5] (setting [8]), 94% (active); in assay [5] (at 50.0 µM), 95.2% (active); in assay [6] (setting [7]) it was 11%; in assay [6] (setting [8]), 98% (active); in assay [6] (at 50.0 µM), 99% (active).
`CCSc1nnc(CSc2nc(-c3ccccc3)c(-c3ccccc3)[nH]2)n1-c1ccccc1`: the growth inhibition is 35% in assay [1] (setting [7]); 35% in assay [1] (setting [8]); 79.1% (active) in assay [1] (at 50.0 µM); 30% in assay [2] (setting [7]); 30% in assay [2] (setting [8]); 68.7% in assay [2] (at 50.0 µM). The growth inhibition in assay [3] (setting [7]) is 32%; in assay [3] (setting [8]), 32%; in assay [3] (at 50.0 µM), 76.7% (active); in assay [4] (setting [7]), 26%; in assay [4] (setting [8]), 26%; in assay [4] (at 50.0 µM) it was 74.5% (active). The growth inhibition in assay [5] (setting [7]) was 25%; in assay [5] (setting [8]), 25%; in assay [5] (at 50.0 µM), 63.9%; in assay [6] (setting [7]), 28%; in assay [6] (setting [8]) it was 28%; in assay [6] (at 50.0 µM) it was 62.5%.
As for `COC(=O)c1c(COC(=O)NC(C)C)c2n(c1C)CS(=O)(=O)C2`, the growth inhibition in assay [1] (setting [7]) is -38%; in assay [1] (setting [8]), -8%; in assay [1] (at 50.0 µM), 97.3% (active); in assay [2] (setting [7]) it was 3%; in assay [2] (setting [8]) it was 5%; in assay [2] (at 50.0 µM), 98.5% (active). Besides, the growth inhibition was -3% in assay [3] (setting [7]); 31% in assay [3] (setting [8]); 98.4% (active) in assay [3] (at 50.0 µM); -6% in assay [4] (setting [7]); -20% in assay [4] (setting [8]); 98% (active) in assay [4] (at 50.0 µM). The growth inhibition in assay [5] (setting [7]) was -18%; in assay [5] (setting [8]), 3%; in assay [5] (at 50.0 µM), 97% (active); in assay [6] (setting [7]), -35%; in assay [6] (setting [8]) it was -32%; in assay [6] (at 50.0 µM) it was 97.7% (active).
Regarding `COc1ccc2c(c1)CCC/C2=N\NS(=O)(=O)c1c(C)cc(C)cc1C`, the growth inhibition in assay [1] (setting [7]) was 15%; in assay [1] (setting [8]), 59%; in assay [1] (at 50.0 µM) it was 26.2%; in assay [2] (setting [7]) it was 16%; in assay [2] (setting [8]), 60%; in assay [2] (at 50.0 µM), -43.2%. The growth inhibition is 16% in assay [3] (setting [7]); 38% in assay [3] (setting [8]); 37.1% in assay [3] (at 50.0 µM); 8% in assay [4] (setting [7]); 68% in assay [4] (setting [8]); 73.5% (active) in assay [4] (at 50.0 µM). Further, the growth inhibition in assay [5] (setting [7]) is 11%; in assay [5] (setting [8]), 52%; in assay [5] (at 50.0 µM) it was 54.8%; in assay [6] (setting [7]), 26%; in assay [6] (setting [8]), 75% (active); in assay [6] (at 50.0 µM) it was 5.7%.
Turning to `C/C=C/C(=O)N1c2ccccc2CC1c1c(C)[nH]c2ccccc12` (stereo not given), the growth inhibition in assay [1] (setting [7]) is 7%; in assay [1] (setting [8]), 90% (active); in assay [1] (at 50.0 µM), 94.3% (active); in assay [2] (setting [7]), 3%; in assay [2] (setting [8]) it was 96% (active); in assay [2] (at 50.0 µM), 94.8% (active). Further, the growth inhibition in assay [3] (setting [7]) is 3%; in assay [3] (setting [8]), 95% (active); in assay [3] (at 50.0 µM) it was 94.3% (active); in assay [4] (setting [7]), 2%; in assay [4] (setting [8]), 86% (active); in assay [4] (at 50.0 µM) it was 96% (active). Also, the growth inhibition in assay [5] (setting [7]) was 6%; in assay [5] (setting [8]) it was 86% (active); in assay [5] (at 50.0 µM), 95.5% (active); in assay [6] (setting [7]), 22%; in assay [6] (setting [8]), 96% (active); in assay [6] (at 50.0 µM), 96.6% (active).
For the compound `COc1ccc(-c2cc(-c3ccco3)c(C#N)c(=S)n2C2OC(CO)C(O)C(O)C2O)cc1` (stereo not given), the growth inhibition is -8% in assay [1] (setting [7]); 1% in assay [1] (setting [8]); 5.1% in assay [1] (at 50.0 µM); 3% in assay [2] (setting [7]); -12% in assay [2] (setting [8]); 4.3% in assay [2] (at 50.0 µM). The growth inhibition in assay [3] (setting [7]) was -1%; in assay [3] (setting [8]), -3%; in assay [3] (at 50.0 µM) it was -15.2%; in assay [4] (setting [7]), 15%; in assay [4] (setting [8]), 16%; in assay [4] (at 50.0 µM), 30.1%. Besides, the growth inhibition is 2% in assay [5] (setting [7]); 7% in assay [5] (setting [8]); -3% in assay [5] (at 50.0 µM); 10% in assay [6] (setting [7]); 20% in assay [6] (setting [8]); 4.1% in assay [6] (at 50.0 µM).
